High-throughput results deposited in PubChem by National Center for Advancing Translational Sciences (NCATS).
Sampled rows, rich in hits. Any-hit rate of the full collection: about 3.8%.
HT1080NT lethal = kills 2HG-producing HT-1080-NT fibrosarcoma cells | AID 686970 | Potency, µM (highest dose often 46.1 µM), hits mostly cytotoxic | HT-1080-NT fibrosarcoma viability, CellTiter-Glo ATP luminescence, 48 h | 1.6% of 360,000 active;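 also: NT is the 2HG producing partner of a matched IDH1 knockdown line; nearly all actives have a fitted effect of over 55% in size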
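Compounds were tested in concentration-response format on HT-1080-NT cells for 48 hours at 37 degrees C. Cell viability came from CellTiter-Glo luminescence; curves were classified by r2, response magnitude and activity.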
S2 tox = cell viability loss in ATXN counter-screen | 0.49% of 400,000 active | S2 cells (HEK-293 line with an ATXN2-luciferase reporter) viability, CellTiter-Fluor protease fluorescence, 24 h | Potency, µM (top dose mostly 56.7 µM), hits mostly cytotoxic | AID 651635; also: nearly all actives have a fitted effect of over 40% in size
HT1080 IDH1KD tx = kills HT-1080 cells with IDH1 knockdown; Potency, µM (titrated, usually from 46.1 µM), hits mostly cytotoxic; AID 686971; HT-1080 IDH1 knockdown viability, ATP luminescence, 48 h; 2% of 360,000 active
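HT-1080-IDH1KD cells (IDH1 knocked down), 750/well in RPMI with 5% FBS, treated with compound 48 h at 37 degrees C. Viability by CellTiter-Glo luminescence, normalised to DMSO and no-cell wells; concentration-response curves classed.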
TGFb inhibitor = blocks TGF-b signaling; HepG2 CAGA-GFP TGF-b/SMAD3 reporter, GFP fluorescence, 18 h; TGF-beta stimulated, 500 pg/mL final; AID 588855; Potency, µM (top dose mostly 46.1 µM), usual class: inhibitors; 1.2% of 410,000 active; also: nearly all actives have a fitted effect of over 65% in size
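Read-out: total well GFP (ex488/em500-530) summed from mean per-cell fluorescence. Cells: HEPG2 CAGA-GFP, 1% FBS DMEM, 18 h at 37 degrees C with 500 pg/mL final TGF-beta. Unstimulated wells served as the full-inhibition control; stimulated DMSO wells = 0%.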
ATXN2 expr inh = ATXN2 expression inhibition | HEK-293 ATXN2-luciferase reporter, luminescence, 24 h | Potency, µM (series often up to 57 µM), usual class: inhibitors | 0.72% of 360,000 active; also: nearly all actives have a fitted effect of over 55% in size
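qHTS (up to 57 uM final) was run with 24 h compound exposure of reporter cells at 37 °C. Each well was multiplexed: SteadyGlo luminescence measured ATXN2-luciferase expression after a fluorogenic Gly-Phe-AFC viability readout (25 uM final).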
HepG2 tox-1 = kills HepG2 cells in TGF-b inhibitor counter-screen. HepG2 CAGA-GFP viability, ATP luminescence, 18 h. AID 588856. Potency, µM (titrated, usually from 46.1 µM), actives largely listed as cytotoxic. 0.76% of 410,000 active
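HepG2 CAGA-GFP cells (1000/well, DMEM with 1% FBS) received compound, then TGF-beta at 500 pg/mL final, and were incubated 18 hours at 37 degrees C. Viability was read by CellTiter-Glo luminescence. Media-only wells were set as complete cell-killing and DMSO as no toxicity.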
TGFb confirm = TGF-b pathway inhibition, cherry-pick retest. Potency, µM (titrated, usually from 46.1 µM), hits mostly inhibitors. HepG2 CAGA-GFP TGF-b reporter, GFP fluorescence, 18 h; cells stimulated with TGF-beta, 500 pg/mL. 63% of 1,600 active. AID 720534. shares compounds with TGFb inhibitor; also: nearly all actives have a fitted effect of over 65% in size
HepG2 tox-2 = HepG2 cytotoxicity, TGF-b inhibitor counterscreen | shares compounds with TGFb inhibitor | HepG2 CAGA-GFP viability, ATP luminescence, 18 h; cells stimulated with TGF-beta, 500 pg/mL | Potency, µM (doses to about 46.1 µM), actives largely listed as inhibitors | 27% of 1,600 active | AID 720535; also: nearly all actives have a fitted effect of over 70% in size
TGFb CCL64 inh = orthogonal confirmation of TGF-b inhibitors in CCL64 cells; shares compounds with TGFb inhibitor; AID 720536; 41% of 1,600 active; Potency, µM (doses to about 46.1 µM), most hits filed as inhibitors; CCL64 CAGA-GFP reporter, TGF-b stimulated, GFP fluorescence, 18 h; also: nearly all actives have a fitted effect of over 65% in size
TGFb COP inh = TGF-b inhibition validated with COP promoter | shares compounds with TGFb inhibitor | HepG2 COP-GFP TGF-b reporter, GFP fluorescence, 18 h; cells stimulated by added recombinant TGF-beta | Potency, µM (highest dose often 46.1 µM), actives largely listed as inhibitors | 3% of 1,600 active; also: nearly all actives have a fitted effect of over 70% in size
A number is an active result; 0 = inactive; ? = inconclusive; - = not tested or not shown; ! = repeats disagree; [ ] = another dose, or the depositor's remark. Calls follow the shape of the dose curve; as a rule, active = well fitted curve in the direction sought with a large enough effect; inconclusive = small, poorly fitted or top-dose-only effect, or another doubt; inactive = no such curve, though single readings can be large; an effect the other way counts as inactive or inconclusive.

SMILES	HT1080NT lethal	S2 tox	HT1080 IDH1KD tx	TGFb inhibitor	ATXN2 expr inh	HepG2 tox-1	TGFb confirm	HepG2 tox-2	TGFb CCL64 inh	TGFb COP inh
CCN1CCN(c2cc(C)c3cc(NC(=S)NCc4cccs4)ccc3n2)CC1	0	?	0	0	-	0	-	-	-	-
CCOc1ccc(C(=O)c2cc([N+](=O)[O-])ccc2N2CCOCC2)cc1	0.037µM	0	0.026µM	1.1µM	0	0	?	0	0.73µM	0
CC1CCN(S(=O)(=O)c2nnc(NC(=O)c3ccc(C(C)C)cc3)s2)CC1	-	0	-	0	0	0	-	-	-	-
Cc1ccccc1-c1nc(-c2cccnc2)no1	0	0	0	0	0	0	-	-	-	-
Cc1ccc(C(NC(=O)C2CCCCC2)c2c(O)ccc3ccccc23)cc1 (configuration not stated)	0	?	?	4.47µM	0	0	7.31µM	?	23.1µM	0
C/C=C1\COC(C(=O)NCc2ccccc2)(C(F)(F)F)C=C1C=C1CCCCC1 (configuration not stated)	0	0	0	11.2µM	0	0	?	0	?	0
CCOC(=O)c1ccc(N2CCN(c3cc(Cl)ccc3C)CC2)c(NC(=O)Nc2cccc(OC)c2)c1	-	-	-	0	-	0	-	-	-	-
Cc1cccc(C(=O)N2CCc3cc(CNC(=O)c4cc5ccccc5[nH]4)ccc32)c1	-	-	-	0	-	0	-	-	-	-
N#C/C(=N\Nc1ccccc1Cl)C(=O)c1ccccc1	?	?	?	?	0	0	-	-	-	-
COc1cc(NC(=O)c2cc3ccccc3cc2O)c(OC)cc1Cl	?	0	?	4.47µM	-	0	7.31µM	6.51µM	5.8µM	0
Cc1ccsc1/C=N/NC(=O)c1cc(-c2ccncc2)nc2ccccc12	?	0	0.92µM	?	0	0	0	0	6.5µM	0
O[C@H]1CN(CC2CCCCC2)[C@@H](c2ccc(Cl)cc2)C[C@@H]1n1cc(C2CC2)nn1	?	-	?	10µM	?	11.2µM	23.1µM	16.4µM	23.1µM	0
Oc1ccc(C[C@H]2CNC(=S)N2CC2CCCN2C[C@H](Cc2ccccc2)N2C[C@H](Cc3ccc(O)cc3)N(CC3CCCCC3)C2=S)cc1 (some centres not stated)	?	?	25.9µM	5.62µM	?	0	14.6µM	?	4.11µM	0
Cc1nc(N=C(N)N)nc2ccccc12	0	0	?	12.6µM	?	0	16.4µM	?	0	0
O=C(Nc1ccccc1)c1cc([N+](=O)[O-])ccc1Cl	0	0	0	0	0	0	-	-	-	-
O=CN1CCCN(C(=O)c2cc(NC(=O)c3ccccc3)cc3ncn(C4CCCC4)c23)CC1	-	0	-	-	-	-	-	-	-	-
Cn1cnc2c(F)c(Nc3ccc(Br)cc3F)c(C(=O)NOCCO)cc21	-	-	-	-	0	-	-	-	-	-
COc1ccc(C(=O)On2c(-c3ccc(Br)cc3)nc3ccccc3c2=O)cc1	?	?	?	12.6µM	?	0	11.6µM	20.6µM	20.6µM	0
COc1cc(CCC(=O)Nc2ccc(Cl)c(C(F)(F)F)c2)cc(OC)c1OC	0	0	0	?	0	0	-	-	-	-
CCOC(=O)Cn1c(=O)oc2cc(S(=O)(=O)N3CCC(C(=O)OCC)CC3)ccc21	-	-	-	0	-	0	-	-	-	-
O=C(Nc1nc2ccc(F)cc2s1)c1ccc([N+](=O)[O-])o1	?	?	0	5.6µM	-	0	4.6µM	9.2µM	?	0
COc1ccc([C@H]2CC(=O)C=C(/C=C/c3ccccc3)C2)cc1OC	0	?	0	13µM	?	0	?	0	?	0
COc1ccc(C(C)(O)c2nc(-c3cnc4ccccc4c3)cs2)cc1 (configuration not stated)	0	?	0	0	0	0	-	-	-	-
CCOC(=O)c1c(C)oc2c1c(C=NCc1ccccn1)c(O)c1ccccc12	0	?	0	?	?	0	?	?	18.4µM	0
Cc1ccc(NC(=O)c2cc(S(=O)(=O)N3CCc4ccccc43)cn2C)c(Cl)c1	-	-	-	?	-	0	-	-	-	-
SMILES	HT1080NT lethal	S2 tox	HT1080 IDH1KD tx	TGFb inhibitor	ATXN2 expr inh	HepG2 tox-1	TGFb confirm	HepG2 tox-2	TGFb CCL64 inh	TGFb COP inh
COc1cccc(CN(C(=O)Cc2c[nH]c3ccccc23)C(C(=O)NC2CCCCC2)c2ccc(C)o2)c1 (configuration not stated)	0	?	?	15.8µM	?	0	25.9µM	?	?	0
COc1cc(=O)n2c(c1C(=O)N(C)Cc1nonc1C)CCN(Cc1ccccc1Cl)CC2	-	0	-	-	-	-	-	-	-	-
CCN(CC)CCNC1=NCCn2c1cc1cc(OC)ccc12	?	0	?	0	?	0	-	-	-	-
COc1ccc2c(c1)/C(=C\c1cccc(/C=C3/C(=O)Nc4ccc(OC)cc43)n1)C(=O)N2	2.91µM	-	3.26µM	1.26µM	3.16µM	0	2.91µM	2.59µM	1.46µM	0
Cc1ccc(CSc2nc3cccnc3n2Cc2nc(-c3ccccc3F)oc2C)cc1	-	-	-	?	-	0	-	-	-	-
NS(=O)(=O)c1ccc(CCNC(=O)Cn2c(=O)c3cccn3c3ccc(F)cc32)cc1	-	-	-	0	-	0	-	-	-	-
C/C(CC(=O)Nc1ccccn1)=N\NC(=O)Cc1cccc2ccccc12	0	0	0	0	0	0	-	-	-	-
CC(=O)c1sc(-c2ccc(F)cc2)cc1NS(=O)(=O)c1ccc(C)cc1	0	0	0	0	0	0	-	-	-	-
